Measured values from ChEMBL document CHEMBL3433997, “St. Jude Leishmania screening dataset” (2016).

How the values were obtained:
Format in all cases: functional
[1] = target: Solute carrier family 2, facilitated glucose transporter member 1 (Homo sapiens) (UniProt P11166); test: ST_JUDE_LEISH: Cytotoxicity at 2uM final concentration against transgenic Leishmania Mexicana promastigotes LmGLUT1 that are glucose transport deficient and complemented with the human glucose transporter GLUT1. Activity is measured by DNA content using SYBR green in vitro
Sequence of Solute carrier family 2, facilitated glucose transporter member 1 (Homo sapiens) (P11166 whole entry): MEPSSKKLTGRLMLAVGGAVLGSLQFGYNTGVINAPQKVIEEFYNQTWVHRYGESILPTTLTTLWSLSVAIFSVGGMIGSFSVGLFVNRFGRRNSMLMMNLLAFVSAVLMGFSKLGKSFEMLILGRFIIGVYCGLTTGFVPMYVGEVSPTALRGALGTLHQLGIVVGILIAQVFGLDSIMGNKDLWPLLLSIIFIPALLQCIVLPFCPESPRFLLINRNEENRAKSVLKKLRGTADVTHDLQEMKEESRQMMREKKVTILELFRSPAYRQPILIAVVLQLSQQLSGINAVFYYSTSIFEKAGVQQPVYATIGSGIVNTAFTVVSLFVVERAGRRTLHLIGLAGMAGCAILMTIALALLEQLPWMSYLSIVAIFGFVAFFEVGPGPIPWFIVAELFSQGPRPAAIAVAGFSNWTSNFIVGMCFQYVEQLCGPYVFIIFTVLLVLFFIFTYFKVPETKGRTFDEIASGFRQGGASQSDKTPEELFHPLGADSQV

[2] = target: Hexose transporter 1 (Plasmodium falciparum) (UniProt O97467); test: ST_JUDE_LEISH: Cytotoxicity at 2uM final concentration against transgenic Leishmania Mexicana promastigotes LmPfHT that are glucose transport deficient and complemented with the Plasmodium falciparum hexose transporter. Activity is measured by DNA content using SYBR green in vitro
[3] = target: Glucose transporter (Leishmania mexicana) (UniProt O61059); test: ST_JUDE_LEISH: Cytotoxicity at 2uM final concentration against transgenic Leishmania Mexicana promastigotes LmGT2 that are glucose transport deficient and complemented with the L. Mexicana glucose transporter 2. Activity is measured by DNA content using SYBR green in vitro

SMILES | inhibition [1] [%] | inhibition [2] [%] | inhibition [3] [%]
CCN(CC)CCN(Cc1ccc(-c2ccc(C(F)(F)F)cc2)cc1)C(=O)Cn1c(CCc2cccc(F)c2F)c(C)c(=O)c2ccccc21 | 1.84 | 1.5 | 3.04
COc1ccccc1CCNc1ncnc2c1[nH]c1ccc(F)cc12 | 4.25 | 12.9 | 10.1
COc1ccccc1NC(=S)N/N=C/c1ccc(O)cc1O | 1.28 | 6.07 | 0.42
Oc1ccc2nc(N3CCNCC3)nc(NCCCc3ccccc3)c2c1 | -0.71 | -0.65 | 0.5
Cc1cc(N[C@@H](Cc2ccccc2)C(=O)NCc2cccs2)nc(NCCOc2ccccc2)n1 | 8.74 | 10.4 | 5.27
Cc1cc(C(=O)N[C@H]2CCN(Cc3ccc(OCCCN(C)C)cc3)C2)ccc1Br | 0.17 | 0.95 | 1.98
O=S(=O)(NC1CCN(c2ccnc3ccccc23)C1)c1ccc(OC(F)(F)F)cc1 (centres undefined) | 2.25 | -0.51 | 2.41
N#Cc1ccc(N(CCOc2ccc(Cl)c(Cl)c2)Cc2ccccc2C(F)(F)F)cc1C(F)(F)F | 2.54 | -0.11 | 0.26
Cc1cccc2nc(-c3ccc(-c4cccc(CN5CCCC5CN)c4)s3)[nH]c12 (centres undefined) | 2.06 | -0.2 | -0.03
O=C(/C=C/c1ccccc1Cl)Nc1ccc(Br)c(OCCN2CCCCC2)c1 | 2.43 | 2.16 | -0.1
O=C(Nc1ccc(Oc2ccccc2)cc1)N[C@H]1CCN(Cc2ccc(OCCCN3CCCCC3)cc2)C1 | -2.21 | -1.17 | -3.91
O=C(O)CCSc1ncnc2[nH]cnc12 | -2.53 | -2.15 | -2.15
O=C(Nc1cc(=O)[nH]c2nc(-c3ccccc3)nn12)C1CCCCC1 | 2.3 | 2.44 | 3.26
Cc1ccc(CN2CCCCC(NC(=O)c3cc4ccccc4s3)C2)cc1 (centres undefined) | 0.16 | 0.49 | -8.68
Fc1ccc2[nH]c(-c3cccc(-c4ccc(CNCCN5CCNCC5)cc4)c3)nc2c1 | -0.21 | -0.52 | -0.74
Clc1cc(Cl)c2cc(CN[C@H]3CCC[C@@H]3CNc3nc4ccccc4[nH]3)[nH]c2c1 | 0.55 | 1.94 | 2.36
CN(N=Cc1ccccc1)C(=N)NCCCC#Cc1cccc(CN2CCCC2)c1 | 11.4 | 6.82 | 1.72
COCC(=O)N(Cc1ccccc1-c1cccc(CNCc2ccc3c(c2)OCO3)c1)C1CCN(Cc2ccccc2)CC1 | 0.4 | 1.22 | 1.77
CC[C@H](C)CNC(=O)c1cncc(-c2ccc(CNC3Cc4ccccc4C3)cc2)c1 | 6.08 | 6.72 | 5.96
Nc1ccc2[nH]cc(C3CCN(CC4CCC(NC(=O)/C=C/c5ccc(Cl)c(Cl)c5)CC4)CC3)c2n1 (centres undefined) | -2.2 | -0.28 | -4.12
CC1(C)NC(N)=NC(=N)N1OCCCOc1cc(Cl)cc(Cl)c1 | 4.4 | 7.49 | 2.47
O=C(NC1CCN(Cc2ccc(O)cc2)CC1)c1ccc(Cl)c(Cl)c1 | 4.53 | 4.25 | -3.12
CCN(CC)c1ccc(-c2nc3cc(Cl)cnc3[nH]2)cc1 | 5.04 | 5.32 | 3.88
CCCCCC(C)C(C)c1cc(O)c2c(c1)OC(C)(C)CC2=Cc1ccncc1 (centres undefined) | 12.6 | 11.5 | 10.7
COc1ccc(CNC2Cc3ccccc3C2)cc1-c1ccc(S(=O)(=O)NCCN2CCCC2)s1 | 17.7 | 15.5 | 7.58

SMILES | inhibition [1] [%] | inhibition [2] [%] | inhibition [3] [%]
Fc1cccc(COc2ccc(Nc3ncnc4sc(C#C[C@H]5CC[C@H](CNCC(F)(F)F)N5)cc34)cc2Cl)c1 | 1.63 | 1.52 | 1.3
COc1ccc(NC(=O)c2ccc(Br)c(C)c2)cc1N1CCN(CCCCc2ccccc2)CC1 | 1.19 | 0.21 | 0.85
CCN(CC)CCNc1ccnc2[nH]c3ccc(C)cc3c12 | 0.06 | 0.18 | 0.34
N#Cc1c(N2CCCCCC2)nc(N)c2c(N)nc3c(c12)CC(=O)N3c1ccc(F)cc1 | 2.61 | 1.65 | 2.89
Cc1ccc(CN2CCCN(Cc3cccc(NC(=O)c4cc5ccccc5s4)c3)CC2)cc1C | 0.56 | 0.71 | -0.17
CN1CCCC(CN2CCN(Cc3ccc(-c4cccc(-c5nc6cc(F)ccc6[nH]5)c4)cc3)CC2)C1 (centres undefined) | -0.56 | 1.31 | 2.3
O=C(C1CC1)N1c2ccccc2CCc2ccccc21 | -0.93 | -0.1 | -0.64
O=C1CCCN1CCCNCc1ccc(-c2ccc(-c3nc4cc(F)ccc4[nH]3)cc2)cc1 | 11.9 | 13.3 | 12.3
CCOc1ccc(-c2nc(NC(=O)COc3ccc(OC)cc3)sc2C)cc1 | 9.63 | 10 | 10.1
COc1ccc(NC(=O)Nc2cc(C)nc3ccccc23)cc1Cl | 9.47 | 8.02 | 7.39
CC1(C)NC(N)=NC(=N)N1OCCCOc1cccc(Cl)c1 | 3.04 | 5.38 | 2.82
COc1ccc(C(=O)CCC(=O)N(Cc2ccc(-c3ccc(CNCCc4ccc(S(C)(=O)=O)cc4)cn3)cc2)C2CC3CCC2C3)cc1F (centres undefined) | 12.7 | 9.69 | 8.16
Cc1ccc(CN2CCCN(Cc3cccc(NC(=O)c4cc5ccccc5s4)c3)CC2)cc1 | -0.92 | -0.94 | -2.83
CC(C)CNCc1cccc(-c2cccc(CN(CCCN3CCN(C)CC3)C(=O)NC3CCCCC3)c2)c1 | 0.8 | 0.99 | -0.56
O=C(/C=C/c1ccc(Cl)c(Cl)c1)NCCCCCCN1CCN(C(=O)Nc2ccc(Cl)c(C(F)(F)F)c2)CC1 | 4.18 | 4.06 | -1.95
Nc1cccc(CNCc2ccc(-c3ccc(-c4nc5cc(C(F)(F)F)ccc5[nH]4)s3)cc2)c1 | 2.29 | 1.24 | 0.65
COc1cc(CCCOc2c(N)nc(N)nc2N)cc(OC)c1OC | 4.82 | 3.75 | 3.79
CCN(CCCN1CCCCC1)c1cc(C)nc(Nc2ccc(C)cc2Cl)n1 | 9.81 | 7.68 | 7.34
Fc1ccc2[nH]c(-c3ccc(-c4ccc(CNCc5cnn(-c6ccccc6)n5)cc4)cc3)nc2c1 | 1.68 | -1.57 | -1.56
CCCCCC(=O)N1CCOC(CCN2CCC(c3ccccc3)CC2)(c2ccc(Cl)c(Cl)c2)C1 (centres undefined) | 2.57 | 3.27 | 0.92
O=c1cc(NCCCNCc2sc(Br)nc2Br)[nH]c2ccccc12 | 3.62 | 4.14 | 4.34
COCCNCc1ccc(-c2ccc(CNc3ccc4ncccc4c3)cc2)cc1 | 2 | 4.18 | 1.36
O=C(Nc1ccc(OC2CCN(Cc3ccc(F)cc3)CC2)c(Cl)c1)c1ccc(F)cc1 | 2.58 | 3.52 | 7.21
O=C(CCNc1ccnc(NCCc2ccccc2)n1)Nc1ccccc1 | -0.28 | 3.7 | 2.66
COc1ccc2nc(N3CCN(C(=O)OC(C)(C)C)CC3)nc(NCCCc3ccccc3)c2c1 | 28.4 | 23.1 | 8.03

SMILES | inhibition [1] [%] | inhibition [2] [%] | inhibition [3] [%]
CN1CCCN(Cc2cccc(-c3ccc(NC(=O)c4cccc(Cl)c4)cc3)c2)CC1 | 71.1 | 80 | 69.1
O=C(O)CNCC(O)c1ccccc1 (centres undefined) | 0.32 | -0.04 | 0.29
CCOC(=O)CCc1cc(F)c(F)c(OC[C@H](O)CNC(C)(C)C(O)c2ccc3ccccc3c2)c1 (some centres undefined) | 0.06 | 0.61 | 0.21
O=C(Nc1cccc(C(F)(F)F)c1)NC1CCN(c2ccnc3cc(Cl)ccc23)CC1 | 1.6 | 1.64 | -1.47
N=C(N)NN=Cc1c2ccc(Cl)cc2c(Cl)c2ccc(Cl)cc12 | 83.8 | 23.8 | 61.9
O=C(/C=C/c1ccc(F)cc1)NC1CCC(CCN2CCCN(c3ccc(C(F)(F)F)cn3)CC2)CC1 (centres undefined) | 1.97 | -0.46 | -1.02
NC(=O)C1CCN(Cc2ccc(-c3ccc(-c4nc5cc(F)ccc5[nH]4)cc3)cc2)CC1 | 12.7 | 12.7 | 10.8
c1ccc(CN2CCN(CCNc3c4ccccc4nc4ccccc34)CC2)cc1 | 13.5 | 10.9 | 12.9
CC(C)(C)c1ccc2[nH]c(-c3ccc(/C=C/C(=O)NCc4ccc(Cl)c(Cl)c4)cc3)nc2c1 | 6 | 6.31 | 1.89
c1ccc(-c2nc3ccccc3[nH]2)c(Nc2ccnc3cc(-c4nccs4)ccc23)c1 | 4.76 | 0.91 | 0.58
COc1cc2nccc(Nc3ccc(NC(=O)c4ccc(C)cc4)c(O)c3)c2cc1OC | 6.88 | 9.16 | 2.92
COc1cccc(Nc2nc(Nc3cccc(C#N)c3)cc(-c3ccncc3)n2)c1 | 3.83 | 4.95 | 1.57
Nc1nc2c(c(=O)[nH]1)CN(S(=O)(=O)c1ccc(C(=O)N[C@@H](CCC(=O)O)C(=O)O)cc1)CC2 | -3.01 | -2.13 | -1.12
Cc1cccc2nc(-c3ccc(-c4ccc(CN5CCCCC5)cc4)cc3)[nH]c12 | 19.2 | 18.6 | 10.2
COc1ccc(CN(C)CCCOc2ccc(NC(=O)C=Cc3ccc(C(C)(C)C)cc3)cc2)cc1OC | 13.9 | 9.61 | 9.75
O=C(NCCCCCN1CCC(c2c[nH]c3ccccc23)CC1)Nc1cccc(Br)c1 | 8.56 | 7.56 | 5.45
Cc1nc2ccc3ccc(CNc4ccc(C#N)cc4)cc3c2c(=O)[nH]1 | 50.2 | 39.6 | 56
CC1(C)NC(N)=NC(=N)N1OCCCOc1ccccc1Cl | 8.95 | 10 | 12
COc1cccc(C=NN=c2cc(C)[nH]c3ccccc23)c1 | 3.57 | 3.07 | 3.02
COc1cccc(NC(=O)NC2CCN(c3ccnc(Nc4cc(OC)c(OC)c(OC)c4)n3)C2)c1 (centres undefined) | 1.18 | -1.6 | 5.86
Cc1cccc2nc(-c3cccc(-c4cccc(CN5CCN(c6ccc(C#N)cn6)CC5)c4)c3)[nH]c12 | 11.6 | 10.3 | 9.4
CCN1CCCC1CN(Cc1ccc(-c2ccc(C(F)(F)F)cc2)cc1)C(=O)Cn1c(CCc2cccc(F)c2F)nc(=O)c2ccccc21 (centres undefined) | 1.13 | 2.82 | 1.11
OC1=C2C(=Nc3ccccc3SC2c2ccccc2)c2ccccc21 (centres undefined) | 4.3 | 5.31 | 1.01
